Experimental data taken from PubChem BioAssay (EPA / NIEHS).
Results filed as inconclusive are left out. Activity calls are given as the source filed them. Rule for the calls, unless noted: active = hit-call score of the fitted dose curve at least 0.9, where 1 is the maximum; inactive = score below 0.9.

Assays:
[1] = target: Cellular tumor antigen p53 (Homo sapiens) (UniProt P04637); assay: TOX21_p53_BLA_p2_ratio: Tox21 HCT-116 p53 Agonism Beta-lactamase Assay, Ratio, Phase 2 (AID 2283592; active = hit-call score of the fitted dose curve at least 0.9, where 1 is the maximum)
Cellular tumor antigen p53 (Homo sapiens), sequence (P04637 whole entry, looked up): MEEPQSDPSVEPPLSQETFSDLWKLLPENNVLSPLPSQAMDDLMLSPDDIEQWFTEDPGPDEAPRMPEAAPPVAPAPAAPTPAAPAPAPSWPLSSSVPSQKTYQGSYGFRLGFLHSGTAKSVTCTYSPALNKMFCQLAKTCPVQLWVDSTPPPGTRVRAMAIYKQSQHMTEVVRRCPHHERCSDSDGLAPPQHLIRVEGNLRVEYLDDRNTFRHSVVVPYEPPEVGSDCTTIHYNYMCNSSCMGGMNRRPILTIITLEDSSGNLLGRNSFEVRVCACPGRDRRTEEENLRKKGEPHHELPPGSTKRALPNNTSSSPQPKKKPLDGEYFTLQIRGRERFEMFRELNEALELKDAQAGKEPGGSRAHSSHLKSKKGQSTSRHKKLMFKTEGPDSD
Method in brief: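 First, HCT116 reporter cells settle for 5 h at 37C. Next, DMSO compound solutions are pinned in (217-fold dilution) and left 16 h. Finally, CCF4-AM substrate is loaded 2 h at room temperature and the 460/530 nm ratio read.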

[2] = TOX21_p53_BLA_p3_viability: Viability Assessment in the Tox21 HCT-116 p53 Agonism Beta-lactamase Assay, Phase 3 (AID 2283593; active = hit-call score of the fitted dose curve at least 0.9, where 1 is the maximum;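 note: cells exposed to compound for 16 h before reading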)
Method in brief: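 Cellular ATP was quantified by CellTiter-Glo luminescence, read after 30 min at room temperature. Beforehand, HCT116 cells (4000/well) received compound 5 h post-seeding, 217-fold diluted from DMSO, then incubated 16 h at 37C.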

[3] = target: Cellular tumor antigen p53 (Homo sapiens) (UniProt P04637); assay: TOX21_p53_BLA_p3_ratio: Tox21 HCT-116 p53 Agonism Beta-lactamase Assay, Ratio, Phase 3 (AID 2283596; active = hit-call score of the fitted dose curve at least 0.9, where 1 is the maximum)
Method in brief: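 Cells were seeded at 4000/well, rested 5 h at 37C, then dosed with DMSO compound solutions (217-fold dilution) for 16 h. CCF4-AM substrate was loaded for 2 h at room temperature, and the 460/530 nm emission ratio was fitted for gain of signal versus DMSO.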

[4] = TOX21_p53_BLA_p4_viability: Viability Assessment in the Tox21 HCT-116 p53 Agonism Beta-lactamase Assay, Phase 4 (AID 2283597; active = hit-call score of the fitted dose curve at least 0.9, where 1 is the maximum;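 note: hits lower the luminescence signal meaning cytotoxicity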)
Method in brief: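 4000 HCT116 cells per well; 5 h attachment; compounds from DMSO, 217-fold dilution; 16 h at 37C. Then CCF4-AM, 2 h RT, followed by CellTiter-Glo, 30 min RT, luminescence. Decrease = cytotoxicity.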

[5] = target: Cellular tumor antigen p53 (Homo sapiens) (UniProt P04637); assay: TOX21_p53_BLA_p5_ratio: Tox21 HCT-116 p53 Agonism Beta-lactamase Assay, Ratio, Phase 5 (AID 2283599; active = hit-call score of the fitted dose curve at least 0.9, where 1 is the maximum)
Method in brief: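 Beta-lactamase reporter ratio (blue 460 nm over green 530 nm, 405 nm excitation) after 2 h CCF4-AM loading, in HCT-116 cells exposed 16 h at 37 C to compounds pinned at 217-fold dilution. Increases relative to DMSO baseline scored.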

[6] = TOX21_p53_BLA_p5_viability: Viability Assessment in the Tox21 HCT-116 p53 Agonism Beta-lactamase Assay, Phase 5 (AID 2283600; active = hit-call score of the fitted dose curve at least 0.9, where 1 is the maximum)
Method in brief: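 Decreased CellTiter-Glo luminescence denotes lost viability. Exposure: 16 h at 37C, 5% CO2, with compounds from DMSO stocks diluted 217-fold in wells of 4000 cells.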

[7] = target: Cellular tumor antigen p53 (Homo sapiens) (UniProt P04637); assay: TOX21_p53_BLA_p4_ratio: Tox21 HCT-116 p53 Agonism Beta-lactamase Assay, Ratio, Phase 4 (AID 2283601; active = hit-call score of the fitted dose curve at least 0.9, where 1 is the maximum)
Method in brief: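 Signal is the blue/green (460nm/530nm) ratio of cleaved versus uncleaved CCF4-AM substrate, read after 2 h substrate loading. Cells were HCT116 carrying the p53-responsive beta-lactamase reporter, dosed 16 h at 37C, 5% CO2; CellTiter-Glo measured in parallel.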

[8] = CCTE_Harrill_HTTr_Viability_MCF7: CCTE's 6-hour Cell Viability Assessment for the High-Throughput Transcriptomics (HTTr) Platform, in MCF-7 cells cultured in DMEM + 10% fetal bovine serum, Harrill Lab (AID 2284010)
Method in brief: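 Read-out is propidium iodide gain of signal by high-content imaging, reflecting membrane integrity loss. Measurements are taken 6 h after dosing, eight concentrations per chemical, with DMSO serving as baseline for bidirectional curve fitting.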

[9] = CCTE_Harrill_HTTr_Apoptosis_MCF7: CCTE's 6-hour Apoptosis Assessment for the High-Throughput Transcriptomics (HTTr) Platform, in MCF-7 cells cultured in DMEM + 10% fetal bovine serum, Harrill Lab (AID 2284011)
Method in brief: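 MCF-7 cells in DMEM + 10% FBS exposed 6 h to chemicals over an eight-point dilution series. Caspase-3/7 activation imaged by high-content CellEvent Green staining; fitted bidirectionally versus DMSO.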

[10] = CCTE_Shafer_MEA_dev_firing_rate_mean: CCTE's Neural Network Formation Assay for Mean Firing Rate, Shafer Lab (AID 2284031)
Method in brief: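 Steps: seed rat cortical cells (1.5 x 10^5/well) with laminin on PEI-coated MEA; dose day 0; record DIV 5/7/9/12, full media and compound exchange after DIV 5 and 9 recordings; compute well-mean firing rate AUC.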

[11] = CCTE_Shafer_MEA_dev_per_burst_spike_percent: CCTE's Neural Network Formation Assay for Percent of Spikes in a Burst, Shafer Lab (AID 2284032)
Method in brief: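 Value is trapezoidal AUC over recordings on days 5, 7, 9 and 12 of the well-mean fraction of spikes falling in single-electrode bursts; rat cortical cultures exposed continuously from plating, treatment renewed DIV 5 and 9, fitted downward against DMSO.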

[12] = CCTE_Shafer_MEA_dev_active_electrodes_number: CCTE's Neural Network Formation Assay for Number of Active Electrodes, Shafer Lab (AID 2284040; active = hit-call score of the fitted dose curve at least 0.9, where 1 is the maximum)
Method in brief: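 Counts electrodes per well firing at least 5 spikes/min, recorded on days 5, 7, 9 and 12 in rat cortical cultures dosed continuously from plating (treatment refreshed DIV 5, 9). Value is the area under the curve over recordings, fitted downward relative to DMSO.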

[13] = CCTE_Shafer_MEA_dev_burst_rate: CCTE's Neural Network Formation Assay for Burst Rate, Shafer Lab (AID 2284042)
Method in brief: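 Exposure ran continuously over 12 days of network development in rat cortical cultures, with compound refreshed during full media changes on DIV 5 and 9. Single-electrode bursts per recording time, well-mean over active electrodes, trapezoidal AUC across days 5–12, fitted downward relative to DMSO.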

[14] = CCTE_Shafer_MEA_dev_bursting_electrodes_number: CCTE's Neural Network Formation Assay for Number of Bursting Electrodes, Shafer Lab (AID 2284043; active = hit-call score of the fitted dose curve at least 0.9, where 1 is the maximum)
Method in brief: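 Number of electrodes reaching ≥1 burst every 2 min was recorded at DIV 5, 7, 9 and 12 and collapsed as trapezoidal area under the curve. Cultures were rat cortical neurons on MEA plates, dosed continuously from plating with medium and treatment refreshed on DIV 5 and 9.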

[15] = CCTE_Shafer_MEA_dev_per_burst_interspike_interval: CCTE's Neural Network Formation Assay for Burst Interspike Interval, Shafer Lab (AID 2284044)
Method in brief: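 Primary rat cortical neurons on 48-well MEA plates, exposed from day 0 through day 12, treatment renewed at DIV 5 and 9. Within-burst interspike interval recorded days 5, 7, 9, 12, well-averaged, summarised as AUC; negative fit versus DMSO.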

[16] = CCTE_Shafer_MEA_dev_burst_duration_mean: CCTE's Neural Network Formation Assay for Mean Burst Duration, Shafer Lab (AID 2284045)
Method in brief: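 Mean single-electrode burst duration (first to last spike), averaged over bursting electrodes per well, then integrated as area-under-curve across recordings at days 5, 7, 9 and 12. Rat cortical cultures on MEAs, compound present from plating, refreshed at feeds.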

[17] = CCTE_Shafer_MEA_dev_interburst_interval_mean: CCTE's Neural Network Formation Assay for Mean Interburst Interval, Shafer Lab (AID 2284046);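 note: well-mean interburst interval of bursting electrodes as AUC over four recording days; curve fitted for decrease in interburst interval relative to DMSO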
Method in brief: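 Primary rat cortical neurons on PEI-coated 48-well MEA plates (laminin added with cells at plating) (16 electrodes/well), exposed from plating day 0 with renewal at DIV 5 and 9. Mean inter-burst interval averaged over bursting electrodes, AUC across days 5, 7, 9, 12; DMSO baseline.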

[18] = CCTE_Shafer_MEA_dev_inter_network_spike_interval_mean: CCTE's Neural Network Formation Assay for Mean Inter-network Spike Interval, Shafer Lab (AID 2284047)
Method in brief: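 Mean time between consecutive network-spike peaks, recorded extracellularly (adaptive spike detection) on DIV 5, 7, 9 and 12, summarized as trapezoidal AUC. Rat cortical cultures on MEAs dosed continuously days 0–12, re-dosed at feeds; loss-of-signal fit relative to DMSO.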

[19] = CCTE_Shafer_MEA_dev_network_spike_number: CCTE's Neural Network Formation Assay for Number of Network Spikes, Shafer Lab (AID 2284048);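 note: synchronized bursts across electrodes counted on days 5 7 9 12 and integrated as AUC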
Method in brief: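 Number of network spikes (coordinated firing across electrodes) recorded on days 5, 7, 9 and 12 and summarised as area under the curve. Rat cortical cultures on MEA, continuous compound exposure with full medium/treatment exchange at DIV 5 and 9.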

[20] = CCTE_Shafer_MEA_dev_spike_duration_mean: CCTE's Neural Network Formation Assay for Mean Spike Duration, Shafer Lab (AID 2284051);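 note: mean network spike duration pooled as area under curve over DIV 5 to 12 recordings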
Method in brief: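 Spontaneous activity was recorded on days 5, 7, 9 and 12 from rat cortical cultures grown on microelectrode arrays and dosed continuously from day 0, with media and compound renewed after the DIV 5 and 9 recordings. Network-spike duration was collapsed by area under the curve.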

[21] = CCTE_Shafer_MEA_dev_network_spike_duration_std: CCTE's Neural Network Formation Assay for Standard Deviation of Network Spike Duration, Shafer Lab (AID 2284052);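 note: hits are decreases in network spike duration SD versus DMSO vehicle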
Method in brief: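 Network spike duration variability was collapsed across recordings on days 5, 7, 9 and 12 by trapezoidal area-under-curve and fitted downward against DMSO. Cultures were rat cortical neurons on PEI-coated MEA plates, dosed continuously from plating, refed with compound DIV 5/9.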

[22] = CCTE_Shafer_MEA_dev_per_network_spike_spike_number_mean: CCTE's Neural Network Formation Assay for Mean Number of Spikes in a Network Spike, Shafer Lab (AID 2284053)
Method in brief: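 Mean spike count within each network spike, taken in a 0.05 s window at its peak, was recorded on days 5, 7, 9 and 12 and integrated as trapezoidal area under the curve. Rat cortical cultures on MEA plates received continuous compound from day 0, refreshed at medium changes on DIV 5 and 9.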

[23] = CCTE_Shafer_MEA_dev_per_network_spike_spike_percent: CCTE's Neural Network Formation Assay for Percent of Spikes in a Network Spike, Shafer Lab (AID 2284054)
Method in brief: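 Metric: fraction of spikes falling in a 0.05 s window at network-spike peaks. Recordings were made on days 5, 7, 9 and 12 and collapsed by trapezoidal AUC. Cultures were rat cortical neurons on MEA plates, dosed continuously from plating, re-dosed at media changes.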

[24] = UKN5_HCS_SBAD2_cell_viability: Viability Assessment in the University of Konstanz (UKN) Leist Lab Neurite Outgrowth Assay in human iPSC-derived immature Dorsal Root Ganglia Neurons (UKN5) (AID 2284056)
Method in brief: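 iPSC-derived immature peripheral neurons (SBAD2) seeded on Matrigel with CHIR99021, SU5402 and DAPT, dosed 1 h later for 24 h. Viability from Hoechst H-33342 and calcein-AM live staining, high-content imaging; bidirectional fit versus DMSO.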

[25] = CCTE_Shafer_MEA_dev_LDH: CCTE's Lactate Dehydrogenase Assay for Cytotoxicity in the Neural Network Formation Assay, Shafer Lab (AID 2284068; active = hit-call score of the fitted dose curve at least 0.9, where 1 is the maximum;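 note: exposure for twelve days from plating with re-dosing on DIV 5 and 9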)
Method in brief: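 Primary rat cortical neurons were cultured on PEI-coated MEA plates and exposed from plating through day 12, with compound renewed at medium changes on DIV 5 and 9. LDH activity was read spectrophotometrically; loss of signal versus DMSO indicates reduced viability.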

[26] = UKN5_HCS_SBAD2_neurite_outgrowth: University of Konstanz (UKN) Leist Lab Neurite Outgrowth Assay in human iPSC-derived immature Dorsal Root Ganglia Neurons (UKN5) (AID 2284070); details: actives raise or lower the signal
Method in brief: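 Thaw, seed on Matrigel (100.000 cells/cm2), dose 1 h later; at 23 h live-stain with H-33342 and calcein-AM for 60 min; image at 24 h. Neurite area fitted bidirectionally vs DMSO.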

[27] = CCTE_Shafer_MEA_dev_AB: CCTE's Alamar Blue Assay for Cytotoxicity in the Neural Network Formation Assay, Shafer Lab (AID 2284083; active = hit-call score of the fitted dose curve at least 0.9, where 1 is the maximum;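 note: resazurin reduction fluorescence as viability of cultured neurons; twelve days of exposure from plating with re-dosing on DIV 5 and 9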)
Method in brief: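 Resazurin fluorescence, relative to DMSO, gauges viability after twelve days of exposure that began at plating of rat cortical neurons (1.5 x 10^5 cells/well, 48-well MEA); treatment renewed with full medium exchange on DIV 5 and 9.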

[28] = CCTE_Shafer_MEA_dev_mutual_information_norm: CCTE's Neural Network Formation Assay for Mutual Information Normalization, Shafer Lab (AID 2284091)
Method in brief: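 Shared information across electrodes, tracked on days 5, 7, 9 and 12 of network development and collapsed as trapezoidal area under the curve. Rat cortical cultures were treated continuously from plating, with treatment renewed at feeds on DIV 5 and 9; DMSO baseline, negative-direction fit.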

[29] = CCTE_Shafer_MEA_dev_correlation_coefficient_mean: CCTE's Neural Network Formation Assay for Mean Correlation Coefficient, Shafer Lab (AID 2284093)
Method in brief: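 Primary rat cortical neurons on PEI-coated 48-well MEA plates (16 electrodes/well) were exposed from plating day 0 through DIV12, with compound renewed at DIV5 and 9. Pairwise spike correlations were averaged per well; trapezoidal AUC across DIV5, 7, 9, 12.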

Measured: outcome

C[C@@H]1C[C@H]2[C@@H]3CCC4=CC(=O)C=C[C@]4(C)[C@@]3(F)[C@@H](O)C[C@]2(C)[C@@]1(O)C(=O)CO
inactive: all assays above
